{"source": "the supplement of paper PMC4840960", "note": "Structures can show the parent of a compound that is named as a salt. ± gives the standard deviation of the averaged measurements.", "data": [{"test_system": "E18 rat cortical neuron-glia co-culture", "assay": "fiber score / MBP score (myelination specific beyond OL differentiation) (ratio); higher = more myelination-specific MBP alignment", "conditions": "1 µM; treatment time: 8 days (DIV5-DIV13)", "in_short": "(§1)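 Library compounds were applied at 1 or 5 µM in myelination medium, DIV5 to DIV13, to primary E18 rat cortical co-cultures grown at 20,000 cells/well in 96-well plates. After 4 % paraformaldehyde fixation and MBP/Olig2/DAPI immunostaining, four 10X fields per well in duplicate wells were scored. Each value is continuous MBP fiber length per Olig2+ nucleus divided by thresholded MBP area × intensity per Olig2+ nucleus.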", "values": [{"molecule": "COc1cc2c(cc1OC)[C@@]13CCN4CC5=CCO[C@H]6CC(=O)N2[C@H]1[C@H]6[C@H]5C[C@H]43", "note": "[Brucine]", "fiber score / MBP score": 0.957}, {"molecule": "CC(NC(C)(C)C)C(=O)c1cccc(Cl)c1", "note": "(centres undefined) [Bupropion]", "fiber score / MBP score": "0.583 ± 0.43"}, {"molecule": "C[C@]12CC[C@H](O)CC1=CC[C@@H]1[C@@H]2CC[C@]2(C)C(=O)CC[C@@H]12", "note": "[Dehydroepiandrosterone]", "fiber score / MBP score": 1.25}, {"molecule": "CC(C)(O)[C@@H]1[C@H]2OC(=O)[C@@H]1[C@]1(O)C[C@H]3O[C@]34C(=O)O[C@H]2[C@]14C", "note": "[Picrotin]", "fiber score / MBP score": 0.632}, {"molecule": "Oc1cc2c(cc1O)[C@H]1c3ccccc3CN[C@@H]1CC2", "note": "(racemic) [Dihydrexidine]", "fiber score / MBP score": 1.05}, {"molecule": "CC[C@@H]1C=CC=CC[C@H](C)[C@@H](O)[C@@H](C)C(=O)[C@H](C)[C@@H](O)[C@H](C)C(=O)[C@H](C)[C@@H](O)[C@H](C)C=CC(=O)O[C@H]2[C@@H](C)[C@@H](CC1)O[C@@]1(CC[C@@H](C)[C@@H](C[C@H](C)O)O1)[C@@H]2C", "note": "[Oligomycin C]", "fiber score / MBP score": 0.799}, {"molecule": "FC(F)(F)c1cccc(N2CCNCC2)c1", "note": "[1-(3-trifluoromethylphenyl)piperazine hydrochloride (TFMPP)]", "fiber score / MBP score": 0.633}, {"molecule": "NC(=O)OCCCc1ccccc1", "note": "[Phenprobamate]", "fiber score / MBP score": 0.695}, {"molecule": "C[C@]12CCC(=O)C[C@@H]1CC[C@@H]1[C@@H]2CC[C@@]2(C)[C@H]1CC[C@]2(C)O", "note": "[Mestanolone]", "fiber score / MBP score": 0.746}, {"molecule": "CS(=O)(=O)Nc1ccc(Cc2noc(-c3ccc4[nH]cc(CCN)c4c3)n2)cc1", "fiber score / MBP score": 0.563}, {"molecule": "CCCN1C[C@H](CSC)C[C@@H]2c3cccc4[nH]cc(c34)C[C@H]21", "note": "[Pergolide]", "fiber score / MBP score": 0.689}, {"molecule": "C[N+]1(CCC(C(N)=O)(c2ccccc2)c2ccccc2)CCCCC1", "note": "[Fenpiverinium]", "fiber score / MBP score": 1.01}, {"molecule": "C[C@]12CC[C@H]3[C@@H](CCC4=CC(=O)CC[C@@]43C)[C@@H]1CC[C@@H]2O", "note": "[Testosterone]", "fiber score / MBP score": "0.988 ± 0.093"}, {"molecule": "CN1CCN(C(=O)O[C@H]2c3nccnc3C(=O)N2c2ccc(Cl)cn2)CC1", "note": "[Eszopiclone]", "fiber score / MBP score": 0.461}, {"molecule": "C=C1C[C@@H]2[C@H](CC[C@]3(C)C(=O)CC[C@@H]23)[C@@]2(C)C=CC(=O)C=C12", "note": "[Exemestane]", "fiber score / MBP score": 0.805}, {"molecule": "C[C@]12CC[C@H]3[C@@H](CCC4=CC(=O)CC[C@@H]43)[C@@H]1CC[C@@H]2O", "note": "[Nandrolone]", "fiber score / MBP score": 0.984}, {"molecule": "CCC1(c2ccc(N)cc2)CCC(=O)NC1=O", "note": "(centres undefined) [Aminoglutethimide]", "fiber score / MBP score": 0.845}, {"molecule": "O=C(O)C(Cl)Cl", "note": "[Dichloroacetic Acid]", "fiber score / MBP score": 0.765}, {"molecule": "C=CCN1CC[C@]23c4c5ccc(O)c4O[C@H]2C(=O)CC[C@@]3(O)[C@H]1C5", "note": "[Naloxone]", "fiber score / MBP score": 0.965}, {"molecule": "CC(O)(CS(=O)(=O)c1ccc(F)cc1)C(=O)Nc1ccc(C#N)c(C(F)(F)F)c1", "note": "(centres undefined) [Bicalutamide]", "fiber score / MBP score": 0.676}, {"molecule": "O=C1Nc2ccc(Cl)cc2C(c2ccccc2Cl)=NC1O", "note": "(centres undefined) [Lorazepam]", "fiber score / MBP score": 0.711}, {"molecule": "COc1cc(N)c(Cl)cc1C(=O)NC1CN2CCC1CC2", "note": "(centres undefined) [Zacopride]", "fiber score / MBP score": 0.703}, {"molecule": "CN1[C@@H]2CC[C@H]1C[C@@H](OC(=O)[C@H](CO)c1ccccc1)C2", "note": "[Hyoscyamine]", "fiber score / MBP score": 0.631}, {"molecule": "CCCCC/C=C\\C/C=C\\C/C=C\\C/C=C\\CCCC(=O)Nc1ccc(O)cc1", "fiber score / MBP score": 0.943}, {"molecule": "COc1ccc2[nH]cc(C3=CCNCC3)c2c1", "fiber score / MBP score": 0.706}, {"molecule": "c1ccc(Cn2ccnc2)cc1", "note": "[1-Benzylimidazole]", "fiber score / MBP score": 0.664}, {"molecule": "Oc1ccc2c3c1O[C@H]1c4[nH]c5ccccc5c4C[C@@]4(O)[C@@H](C2)N(CC2CC2)CC[C@]314", "note": "[Naltrindole]", "fiber score / MBP score": 0.716}]}, {"test_system": "E18 rat cortical neuron-glia co-culture", "assay": "fiber score / MBP score (myelination specific beyond OL differentiation) (ratio); higher = more myelination-specific MBP alignment", "conditions": "5 µM; treatment time: 8 days (DIV5-DIV13)", "in_short": "as §1", "values": [{"molecule": "COc1cc2c(cc1OC)[C@@]13CCN4CC5=CCO[C@H]6CC(=O)N2[C@H]1[C@H]6[C@H]5C[C@H]43", "note": "[Brucine]", "fiber score / MBP score": 0.692}, {"molecule": "CC(NC(C)(C)C)C(=O)c1cccc(Cl)c1", "note": "(centres undefined) [Bupropion]", "fiber score / MBP score": "0.467 ± 0.35"}, {"molecule": "C[C@]12CC[C@H](O)CC1=CC[C@@H]1[C@@H]2CC[C@]2(C)C(=O)CC[C@@H]12", "note": "[Dehydroepiandrosterone]", "fiber score / MBP score": 0.965}, {"molecule": "CC(C)(O)[C@@H]1[C@H]2OC(=O)[C@@H]1[C@]1(O)C[C@H]3O[C@]34C(=O)O[C@H]2[C@]14C", "note": "[Picrotin]", "fiber score / MBP score": 0.797}, {"molecule": "Oc1cc2c(cc1O)[C@H]1c3ccccc3CN[C@@H]1CC2", "note": "(racemic) [Dihydrexidine]", "fiber score / MBP score": 3.38}, {"molecule": "CC[C@@H]1C=CC=CC[C@H](C)[C@@H](O)[C@@H](C)C(=O)[C@H](C)[C@@H](O)[C@H](C)C(=O)[C@H](C)[C@@H](O)[C@H](C)C=CC(=O)O[C@H]2[C@@H](C)[C@@H](CC1)O[C@@]1(CC[C@@H](C)[C@@H](C[C@H](C)O)O1)[C@@H]2C", "note": "[Oligomycin C]", "fiber score / MBP score": 1.11}, {"molecule": "FC(F)(F)c1cccc(N2CCNCC2)c1", "note": "[1-(3-trifluoromethylphenyl)piperazine hydrochloride (TFMPP)]", "fiber score / MBP score": 0.613}, {"molecule": "NC(=O)OCCCc1ccccc1", "note": "[Phenprobamate]", "fiber score / MBP score": 0.885}, {"molecule": "C[C@]12CCC(=O)C[C@@H]1CC[C@@H]1[C@@H]2CC[C@@]2(C)[C@H]1CC[C@]2(C)O", "note": "[Mestanolone]", "fiber score / MBP score": 0.854}, {"molecule": "CS(=O)(=O)Nc1ccc(Cc2noc(-c3ccc4[nH]cc(CCN)c4c3)n2)cc1", "fiber score / MBP score": 0.612}, {"molecule": "CCCN1C[C@H](CSC)C[C@@H]2c3cccc4[nH]cc(c34)C[C@H]21", "note": "[Pergolide]", "fiber score / MBP score": 0.278}, {"molecule": "C[N+]1(CCC(C(N)=O)(c2ccccc2)c2ccccc2)CCCCC1", "note": "[Fenpiverinium]", "fiber score / MBP score": 1.19}, {"molecule": "C[C@]12CC[C@H]3[C@@H](CCC4=CC(=O)CC[C@@]43C)[C@@H]1CC[C@@H]2O", "note": "[Testosterone]", "fiber score / MBP score": "0.928 ± 0.1"}, {"molecule": "CN1CCN(C(=O)O[C@H]2c3nccnc3C(=O)N2c2ccc(Cl)cn2)CC1", "note": "[Eszopiclone]", "fiber score / MBP score": 0.876}, {"molecule": "C=C1C[C@@H]2[C@H](CC[C@]3(C)C(=O)CC[C@@H]23)[C@@]2(C)C=CC(=O)C=C12", "note": "[Exemestane]", "fiber score / MBP score": 0.86}, {"molecule": "C[C@]12CC[C@H]3[C@@H](CCC4=CC(=O)CC[C@@H]43)[C@@H]1CC[C@@H]2O", "note": "[Nandrolone]", "fiber score / MBP score": 0.883}, {"molecule": "CCC1(c2ccc(N)cc2)CCC(=O)NC1=O", "note": "(centres undefined) [Aminoglutethimide]", "fiber score / MBP score": 0.779}, {"molecule": "O=C(O)C(Cl)Cl", "note": "[Dichloroacetic Acid]", "fiber score / MBP score": 0.882}, {"molecule": "C=CCN1CC[C@]23c4c5ccc(O)c4O[C@H]2C(=O)CC[C@@]3(O)[C@H]1C5", "note": "[Naloxone]", "fiber score / MBP score": 1.09}, {"molecule": "CC(O)(CS(=O)(=O)c1ccc(F)cc1)C(=O)Nc1ccc(C#N)c(C(F)(F)F)c1", "note": "(centres undefined) [Bicalutamide]", "fiber score / MBP score": 0.996}, {"molecule": "O=C1Nc2ccc(Cl)cc2C(c2ccccc2Cl)=NC1O", "note": "(centres undefined) [Lorazepam]", "fiber score / MBP score": 1.13}, {"molecule": "COc1cc(N)c(Cl)cc1C(=O)NC1CN2CCC1CC2", "note": "(centres undefined) [Zacopride]", "fiber score / MBP score": 0.884}, {"molecule": "CN1[C@@H]2CC[C@H]1C[C@@H](OC(=O)[C@H](CO)c1ccccc1)C2", "note": "[Hyoscyamine]", "fiber score / MBP score": 0.692}, {"molecule": "CCCCC/C=C\\C/C=C\\C/C=C\\C/C=C\\CCCC(=O)Nc1ccc(O)cc1", "fiber score / MBP score": 0.96}, {"molecule": "COc1ccc2[nH]cc(C3=CCNCC3)c2c1", "fiber score / MBP score": 0.448}, {"molecule": "c1ccc(Cn2ccnc2)cc1", "note": "[1-Benzylimidazole]", "fiber score / MBP score": 0.942}, {"molecule": "Oc1ccc2c3c1O[C@H]1c4[nH]c5ccccc5c4C[C@@]4(O)[C@@H](C2)N(CC2CC2)CC[C@]314", "note": "[Naltrindole]", "fiber score / MBP score": 0.673}]}]}
